High-throughput results (PubChem BioAssay)
Mtb FBA inh – Mtb FBA enzyme inhibitors, primary screen, biochemical, fluorescence, strain H37Rv. Fructose-bisphosphate aldolase (Mycobacterium tuberculosis (strain ATCC 25618 / H37Rv)), …. purified M. tuberculosis FBA, fluorescence read-out. inhibition, % at 1 µM. 360,000 compounds, 2.3% hits. AID 588726, 2011;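 note: 0% = vehicle and 100% = reference inhibitor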
GDH-TPI counter-1 – GDH-TPI coupling enzyme inhibitors, primary screen, artefact control for M. tuberculosis FBA inhibitor project, biochemical, absorbance, full deck | GDH-TPI coupled enzyme counterscreen, NADH absorbance | inhibition, % at 4.8 µM | 360,000 compounds, 1.2% hits | AID 588335, 2011; in the data active = inhibition above about 30%;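 note: 0% = DMSO wells and 100% = wells lacking the enzyme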
Mtb bLac sens – beta-lactam sensitization of Mtb H37Rv, H37Rv | M. tuberculosis H37Rv growth with meropenem, percent inhibition | inhibition, % at 25 µM | 330,000 compounds, 0.27% hits | AID 434955, 2010; call rule not given here;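 note: growth measured after seven days incubation then overnight dye step; 0% = bacteria only wells and 100% = bacteria with antibiotic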
Rv3671c inh – Rv3671c serine protease inhibitors, primary screen, biochemical, fluorescence polarization, M. tuberculosis H37Rv. P9WHR9. inhibition, % at 5.96 µM. 320,000 compounds, 0.048% hits; in the data active = inhibition above about 38%;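 note: extracellular domain of Rv3671c used as enzyme; 0% = enzyme with DMSO and 100% = no enzyme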
UGM FP inh – M. tuberculosis UGM enzyme inhibitors, primary screen, biochemical, fluorescence polarization, single point; 320,000 compounds, 0.06% hits; purified UGM, fluorescence polarization probe displacement; inhibition, % at 10 µM; AID 504406, 2011; UDP-galactopyranose mutase (Mycobacterium tuberculosis (strain ATCC 25618 / H37Rv)), …; in the data active = inhibition above about 10%, passing the limit was not always enough
Target sequence (P9WIQ1 whole entry, looked up): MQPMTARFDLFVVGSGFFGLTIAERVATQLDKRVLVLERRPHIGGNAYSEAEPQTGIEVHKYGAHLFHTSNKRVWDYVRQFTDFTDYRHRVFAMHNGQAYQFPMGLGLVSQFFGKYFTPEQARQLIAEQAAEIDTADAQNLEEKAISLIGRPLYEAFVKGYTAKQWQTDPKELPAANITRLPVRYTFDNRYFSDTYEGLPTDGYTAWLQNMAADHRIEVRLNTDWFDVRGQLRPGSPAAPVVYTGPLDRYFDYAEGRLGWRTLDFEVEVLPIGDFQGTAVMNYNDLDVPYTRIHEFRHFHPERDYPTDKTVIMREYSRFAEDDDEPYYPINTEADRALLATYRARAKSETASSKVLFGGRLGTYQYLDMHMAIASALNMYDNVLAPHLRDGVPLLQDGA
Mtb FBA confirm – M. tuberculosis aldolase blockers, biochemical, fluorescence, strain H37Rv, confirmation; shares compounds with Mtb FBA inh; purified M. tuberculosis FBA, fluorescence read-out; inhibition, % at 1 µM; 5,600 compounds, 78% hits;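 note: 0% = vehicle wells and 100% = reference inhibitor wells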
GDH-TPI counter-2 – GDH-TPI coupling enzyme inhibitors, artefact control for M. tuberculosis FBA inhibitor project, biochemical, fluorescence, high throughput; shares compounds with Mtb FBA inh; GDH-TPI coupled enzyme counterscreen; inhibition, % at 1 µM; 5,600 compounds, 81% hits; AID 652141, 2013; in the data active = inhibition above about 10%
Numbers without * were called inactive; · = no result given; + = active, no number. Shown are actives, neighbours in structure and some others; about 3.5% of the full set was active somewhere. Cut-off read from the data, not from the text of the source, unless noted: active = inhibition above about 27%; inactive = the rest.

SMILES	Mtb FBA inh	GDH-TPI counter-1	Mtb bLac sens	Rv3671c inh	UGM FP inh	Mtb FBA confirm	GDH-TPI counter-2
CCc1nnc(SCc2cn3c(C)cc(C)nc3n2)n1N	38.8*	-5.3	-8.9	6.3	-5.0	44.8*	53.1*
CC(=O)NC(=S)Nc1ccc2oc(=O)ccc2c1	-0.1	-1.9	-9.0	3.8	0.0	·	·
CCOC(=O)c1sc(N(C)C)nc1-c1ccccc1	39.0*	14.3	3.1	7.4	4.0	135.9*	97.0*
COc1ccc(Nc2oc(-c3ccc(F)cc3)nc2C#N)cc1	1.7	6.1	-3.5	-6.7	-0.5	·	·
COCCNC(=O)/C(C#N)=C/c1c(N2CCN(C)CC2)nc2c(C)cccn2c1=O	80.8*	16.4	3.2	5.0	0.5	96.0*	84.3*
Cc1ccc(-c2nnc(SCC(=O)NC3CCCC3)n2C)cc1	2.8	5.2	-8.1	0.7	-0.4	·	·
O=C(CNc1ccccc1F)Nc1cccc2ccccc12	-2.6	0.4	39.8	-1.8	-3.1	·	·
Cc1ccc(S(=O)(=O)N2CCN(CCOc3c(Cl)cccc3Cl)CC2)cc1C	-0.7	1.4	-3.2	-7.6	-0.6	·	·
Cc1ccc(C2N=C(N)Nc3nc(=O)c4ccccc4n32)cc1 (configuration not stated)	76.3*	3.4	-4.8	-1.9	3.0	9.1	6.0
CCOC(=O)c1sc(NC(=O)C2CCCCC2)nc1C	0.6	-3.2	3.3	8.2	-3.1	·	·
CCCC(=O)Nc1nc2ccc(OCC)cc2s1	3.1	1.4	-2.2	5.2	-0.2	·	·
CCc1cc(=O)oc2cc(C)cc(OCC(=O)NC(Cc3ccc(Cl)cc3)C(=O)O)c12 (configuration not stated)	61.0*	2.1	0.4	-1.5	0.9	44.4*	43.0*
COCCNC(=O)c1cc2c(s1)-c1ccc(Cl)cc1SC2	45.6*	2.9	-3.3	·	-4.4	173.9*	160.1*
CSc1nnc2c(n1)OC=Nc1ccc(Br)cc1-2	0.9	2.4	-3.6	4.7	3.7	·	·
CCCc1cc(=O)oc2cc(C)cc(OCC(=O)Nc3ccc(CN4CCOCC4)cc3)c12	43.5*	10.0	1.6	-11.7	-1.8	1.7	-4.9
CC(=O)NN1C(=O)c2ccccc2NC1c1ccco1 (configuration not stated)	32.4*	-1.6	-0.7	2.5	-0.3	39.4*	23.1*
CCOC(=O)CCc1c(C)nc2cc(-c3ccccc3OC)[nH]n2c1=O	28.1*	-6.2	-0.3	3.9	0.8	138.1*	123.6*
COc1cccc(CNC(=O)CCC(=O)N2CCSc3ccccc32)c1OC	1.8	-11.0	-7.1	4.4	-0.7	·	·
Cc1cc(-c2ccc(Cl)cc2)n2ncnc2n1	27.5*	9.6	-0.5	-4.0	3.2	100.7*	91.0*
CCOC(=O)CNC(=O)c1cc2c(=O)[nH]c3ccc(C)cc3c2s1	31.5*	12.1	7.0	-10.0	-0.7	118.4*	97.5*
Cc1cnc(C)c(N2CCC(C(=O)NCc3ccco3)CC2)n1	-3.3	17.4	0.8	-2.2	1.3	·	·
CC(=O)Nc1cncc(-c2cnn(CC(C)C)c2)n1	60.5*	25.2	·	·	·	49.6*	50.9*
Cc1ccc(C)c(OCC(=O)Nc2nc3ccc([N+](=O)[O-])cc3s2)c1C	53.0*	20.4	-3.0	-0.9	0.3	0.8	-1.1
